From PubChem BioAssay (Tox21)
A number with no mark means an inactive call. Records with an inconclusive call do not appear. A call without a number means that no potency is given here. The source made the active and inactive calls. Unless noted, the call rests on the fitted dose curve.

Key:
[1] = Nuclear factor erythroid 2-related factor 2/antioxidant responsive element (Nrf2/ARE) small molecule agonists: qHTS cell viability counter screen in human keratinocytes (AID 1919968; active means well fitted curve in the direction sought with a large enough effect in the repeat runs; an effect the other way counts as inactive or inconclusive; further: nearly all actives have a fitted effect of over 55% in size; further: potency means the concentration at half of the fitted maximal effect)
Procedure, shortened: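 In human HaCaT keratinocytes stably expressing an ARE-driven luciferase, compound exposure lasted 23 h at 37 C under 5% CO2. Viable cells are quantified with a protease-based fluorogenic reagent (CellTiter-Fluor) read 1 h after addition.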

[2] = Nuclear factor erythroid 2-related factor 2/antioxidant responsive element (Nrf2/ARE) small molecule agonists: luciferase reporter gene qHTS assay in human keratinocytes (AID 1919969); further: nearly all actives have a fitted effect of over 35% in size; further: potency means the concentration at half of the fitted maximal effect
[3] = biological target: Gonadotropin-releasing hormone receptor (Homo sapiens) (UniProt P30968); experiment: Human gonadotropin-releasing hormone receptor (GnRHR) small molecule agonists, calcium flux assay in GnRHR-HEK293 cells (AID 1920063); further: nearly all actives have a fitted effect of over 35% in size
Chain of Gonadotropin-releasing hormone receptor (Homo sapiens) (P30968 whole entry, looked up): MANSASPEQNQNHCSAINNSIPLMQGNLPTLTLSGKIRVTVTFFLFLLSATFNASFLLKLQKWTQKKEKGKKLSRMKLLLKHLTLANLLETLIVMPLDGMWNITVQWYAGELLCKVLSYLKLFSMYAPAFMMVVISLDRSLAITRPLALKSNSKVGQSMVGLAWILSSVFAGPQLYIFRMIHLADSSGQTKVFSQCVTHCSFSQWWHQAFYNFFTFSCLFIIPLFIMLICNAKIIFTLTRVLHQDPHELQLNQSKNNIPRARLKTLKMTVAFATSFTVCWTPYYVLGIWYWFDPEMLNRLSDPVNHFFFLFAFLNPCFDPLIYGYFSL
Procedure, shortened: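 Intracellular calcium rise is the read-out: engineered human GnRHR HEK293 cells, dye-loaded, are exposed to DMSO-dissolved compounds and fluorescence at Ex/Em 480/540 is tracked for 3 min.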

[4] = biological target: KiSS-1 receptor (Homo sapiens) (UniProt Q969F8); experiment: Human kisspeptin (KISS1R) small molecule agonists, calcium flux assay in KISS1R-HEK293 cells (AID 1920064; active means well fitted curve in the direction sought with a large enough effect in the repeat runs; an effect the other way counts as inactive or inconclusive)
Chain of KiSS-1 receptor (Homo sapiens) (Q969F8 whole entry, looked up): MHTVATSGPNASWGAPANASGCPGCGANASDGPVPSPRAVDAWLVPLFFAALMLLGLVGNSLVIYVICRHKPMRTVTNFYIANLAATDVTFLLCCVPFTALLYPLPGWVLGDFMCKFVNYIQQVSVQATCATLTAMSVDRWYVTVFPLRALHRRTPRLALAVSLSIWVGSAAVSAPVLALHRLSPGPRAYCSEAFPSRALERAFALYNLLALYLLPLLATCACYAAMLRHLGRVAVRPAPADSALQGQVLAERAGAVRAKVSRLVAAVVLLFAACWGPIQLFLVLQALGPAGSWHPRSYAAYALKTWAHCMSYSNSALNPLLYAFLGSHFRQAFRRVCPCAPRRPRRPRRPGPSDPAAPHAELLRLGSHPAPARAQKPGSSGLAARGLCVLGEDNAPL
Procedure, shortened: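 Concentration-response testing used 15 concentrations in triplicate on human KISS1R-expressing HEK293 cells. Calcium-dependent fluorescence (Ex/Em 480/540) was followed kinetically for 3 min after compound transfer.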

[5] = G protein-coupled receptor (GPCR) small molecule agonists, calcium flux assay: HEK293 wild type cell line counter screen (AID 1920065)
Procedure, shortened: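 Fluorescence intensity signals activation. After overnight (18 h) culture and a 1 h calcium dye load at 37 C, compounds are added by pin tool and the plate read at 480/540 nm for 3 min in 1 s steps.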

[6] = p53 small molecule agonists, cell-based qHTS assay with rat liver microsomes (AID 1963578)
Procedure, shortened: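 Agonist mode in p53RE-bla reporter cells, with compounds co-incubated 16 h at 37 C alongside 0.5 mg/mL rat liver microsomes and 0.5 mg/mL NADPH (final), followed by a 2 h LiveBLAzer detection step.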

[7] = p53 small molecule agonists, cell-based qHTS assay with human liver microsomes: qHTS cell viability counter screen (AID 1963579); further: nearly all actives have a fitted effect of over 45% in size
Procedure, shortened: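 Metabolically activated exposure: compounds, human liver microsomes and NADPH (0.5 mg/mL final apiece) were added to p53RE-bla cells seeded 5 h earlier, left 16 h at 37 C, and then assessed for viability by CellTiter-Glo luminescence.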

[8] = p53 small molecule agonists, cell-based qHTS assay with rat liver microsomes: qHTS cell viability counter screen (AID 1963580); further: nearly all actives have a fitted effect of over 45% in size
Procedure, shortened: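 Luminescent ATP readout (CellTiter-Glo, 30 min at room temperature) reports viability of p53RE-bla HCT-116 cells after 16 h at 37 C with test compounds under metabolic activation by rat liver microsomes and NADPH at 0.5 mg/mL final each.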

[9] = p53 small molecule agonists, cell-based qHTS assay: qHTS cell viability counter screen (AID 1963581); further: nearly all actives have a fitted effect of over 45% in size
Procedure, shortened: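 Luminescence from CellTiter-Glo, reflecting ATP content, serves as the cytotoxicity measure; it is taken after the 2 h reporter substrate step in HCT-116 p53RE-bla cells dosed for 16 h at 37 C.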

[10] = p53 small molecule agonists, cell-based qHTS assay (AID 1963582; active means well fitted activation curve with a large enough effect in the signal ratio in the repeat runs, not every such curve was filed as active; the % refers to the signal ratio)
Procedure, shortened: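 After plating, p53RE-bla cells sat 5 h in the incubator; compounds or DMSO vehicle were pinned in; a 16 h incubation at 37 C followed; FRET substrate was added and, 2 h later at RT, fluorescence was measured.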

[11] = cAMP Responsive Elements (CRE) small molecule agonists, cell-based qHTS assay (AID 1963590)
Procedure, shortened: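 Compound exposure lasted 3 h at 37 C/5% CO2 in CRE-bla HEK 293T cells grown in assay medium with 10% dialyzed FBS and 25 mM HEPES. Reporter signal came from LiveBLAzer B/G FRET substrate, 2 h, room temperature.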

[12] = cAMP Responsive Elements (CRE) small molecule antagonists, cell-based qHTS assay (AID 1963591; active means well fitted inhibition curve with a large enough effect in the signal ratio in the repeat runs, not every such curve was filed as active; the % refers to the signal ratio)
Procedure, shortened: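 Stimulation used NKH477 at a final 0.25 uM for 3 h in compound-treated CRE-bla HEK293T cells, seeded 18 h beforehand. Reporter activity was measured with LiveBLAzer B/G FRET substrate after 2 h at room temperature.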

[13] = biological target: Beta-2 adrenergic receptor (Homo sapiens) (UniProt P07550); experiment: Adrenergic beta2 receptor (ADRB2) small molecule antagonists, cell-based qHTS assay (AID 1963592); further: series mostly up to about 92 µM; nearly all actives have a fitted effect of over 50% in size
Chain of Beta-2 adrenergic receptor (Homo sapiens) (P07550 whole entry, looked up): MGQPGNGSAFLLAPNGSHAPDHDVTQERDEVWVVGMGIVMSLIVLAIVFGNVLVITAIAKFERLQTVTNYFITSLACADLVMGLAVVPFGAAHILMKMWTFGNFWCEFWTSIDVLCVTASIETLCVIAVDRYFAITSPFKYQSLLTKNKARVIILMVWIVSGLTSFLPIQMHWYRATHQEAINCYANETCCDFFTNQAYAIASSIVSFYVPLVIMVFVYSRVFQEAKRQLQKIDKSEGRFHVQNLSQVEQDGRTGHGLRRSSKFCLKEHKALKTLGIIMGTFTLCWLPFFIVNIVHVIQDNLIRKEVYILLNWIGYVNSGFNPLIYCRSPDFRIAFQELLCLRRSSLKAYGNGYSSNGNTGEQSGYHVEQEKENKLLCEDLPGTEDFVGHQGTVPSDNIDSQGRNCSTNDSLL
Procedure, shortened: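 Assay format: CHO-ADRB2 cells, 18-20hr seeding at 37C/5% CO2, then compound plus 1nM isoproterenol agonist mix for 0.5hr RT. Homogeneous time-resolved fluorescence cAMP detection after 1hr, expressed as 665/615 nm ratio.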

[14] = biological target: D(2) dopamine receptor (Homo sapiens) (UniProt P14416); experiment: Dopamine D2 receptor (DRD2) small molecule antagonists, cell-based qHTS assay (AID 1963595; active means well fitted inhibition curve with a large enough effect in the signal ratio in the repeat runs, with a control signal flat; the % refers to the signal ratio; further: potency means the concentration at half of the fitted maximal effect)
Chain of D(2) dopamine receptor (Homo sapiens) (P14416 whole entry, looked up): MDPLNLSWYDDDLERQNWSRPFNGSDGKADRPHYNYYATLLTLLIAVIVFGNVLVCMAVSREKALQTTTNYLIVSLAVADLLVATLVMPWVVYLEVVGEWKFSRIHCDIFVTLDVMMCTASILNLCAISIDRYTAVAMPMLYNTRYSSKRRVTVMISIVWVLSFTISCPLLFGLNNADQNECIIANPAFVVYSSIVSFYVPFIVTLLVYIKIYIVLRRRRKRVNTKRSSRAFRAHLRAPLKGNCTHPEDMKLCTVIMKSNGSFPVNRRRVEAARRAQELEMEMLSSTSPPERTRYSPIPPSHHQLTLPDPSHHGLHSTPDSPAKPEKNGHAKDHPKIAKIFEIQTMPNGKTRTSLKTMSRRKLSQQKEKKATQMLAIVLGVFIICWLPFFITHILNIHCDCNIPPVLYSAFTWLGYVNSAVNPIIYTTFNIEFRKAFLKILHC
Procedure, shortened: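 Stable D2 receptor HEK293 line, 24 h after seeding. Compound preincubated 10 min, then quinpirole (12 nM) with forskolin analogue NKH477 (200 nM), 30 min, room temperature. Detection by time-resolved FRET of cAMP.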

[15] = biological target: 5-hydroxytryptamine receptor 2A (Homo sapiens) (UniProt P28223); experiment: 5-hydroxytryptamine receptor 2A (HTR2A) small molecule antagonists, cell-based qHTS assay (AID 1963586); further: nearly all actives have a fitted effect of over 45% in size
Chain of 5-hydroxytryptamine receptor 2A (Homo sapiens) (P28223 whole entry, looked up): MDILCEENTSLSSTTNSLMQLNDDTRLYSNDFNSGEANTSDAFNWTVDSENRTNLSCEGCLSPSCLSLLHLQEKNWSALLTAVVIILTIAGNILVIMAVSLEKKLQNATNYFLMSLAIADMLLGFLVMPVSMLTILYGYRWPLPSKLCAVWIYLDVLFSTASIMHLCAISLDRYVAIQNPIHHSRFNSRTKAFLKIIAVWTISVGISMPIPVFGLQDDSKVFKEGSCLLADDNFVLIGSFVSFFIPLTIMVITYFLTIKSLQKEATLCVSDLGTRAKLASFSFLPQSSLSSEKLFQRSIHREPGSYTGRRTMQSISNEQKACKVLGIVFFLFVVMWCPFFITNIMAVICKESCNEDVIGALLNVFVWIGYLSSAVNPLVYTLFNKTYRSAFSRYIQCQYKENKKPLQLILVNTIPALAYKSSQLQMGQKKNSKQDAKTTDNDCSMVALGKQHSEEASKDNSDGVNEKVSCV
Procedure, shortened: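 CHO cells stably expressing human HTR2A were plated for 18 h at 37 C, then loaded with calcium dye for 1 h. Compounds were preincubated 5 min at room temperature before DOI (4 nM solution) was added. Kinetic fluorescence was read for 3 min.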

[16] = biological target: 5-hydroxytryptamine receptor 2A (Homo sapiens) (UniProt P28223); experiment: 5-hydroxytryptamine receptor 2A (HTR2A) small molecule agonists, cell-based qHTS assay (AID 1963587); further: nearly all actives have a fitted effect of over 30% in size
Procedure, shortened: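 HTR2A-CHO cells, plated 18 h at 37 C/5% CO2, dye-loaded 1 h at 37 C; compounds in DMSO added by pin tool (agonist mode). Intracellular calcium flux read as kinetic fluorescence on FDSS over 2 min at 1 s intervals.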

[17] = biological target: Muscarinic acetylcholine receptor M1 (Homo sapiens) (UniProt P11229); experiment: Cholinergic receptor muscarinic 1 (CHRM1) small molecule antagonists, cell-based qHTS assay (AID 1963588); further: nearly all actives have a fitted effect of over 40% in size
Chain of Muscarinic acetylcholine receptor M1 (Homo sapiens) (P11229 whole entry, looked up): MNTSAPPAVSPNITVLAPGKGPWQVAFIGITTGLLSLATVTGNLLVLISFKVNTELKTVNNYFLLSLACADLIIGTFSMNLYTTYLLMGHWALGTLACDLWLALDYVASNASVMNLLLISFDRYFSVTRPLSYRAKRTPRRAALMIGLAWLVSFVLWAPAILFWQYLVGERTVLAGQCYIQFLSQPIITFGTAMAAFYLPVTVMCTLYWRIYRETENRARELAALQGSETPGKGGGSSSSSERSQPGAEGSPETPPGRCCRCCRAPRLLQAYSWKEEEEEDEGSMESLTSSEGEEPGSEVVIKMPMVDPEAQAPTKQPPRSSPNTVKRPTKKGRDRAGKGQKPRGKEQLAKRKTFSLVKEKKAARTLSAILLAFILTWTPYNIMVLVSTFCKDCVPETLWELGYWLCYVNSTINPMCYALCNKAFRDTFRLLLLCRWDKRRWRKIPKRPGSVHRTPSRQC
Procedure, shortened: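 Compounds were tested at 15 concentrations in three independent runs. Dye-loaded CHRM1-CHO cells were exposed 5 min at room temperature before stimulation by acetylcholine added at 50nM. Intracellular calcium was read kinetically on FDSS for 3 min.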

[18] = biological target: Muscarinic acetylcholine receptor M1 (Homo sapiens) (UniProt P11229); experiment: Cholinergic receptor muscarinic 1 (CHRM1) small molecule agonists, cell-based qHTS assay (AID 1963589); further: nearly all actives have a fitted effect of over 35% in size
Procedure, shortened: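 Fluorescent calcium dye reports M1 activation in stably transfected CHO cells. Compounds, 15 concentrations, added after 1 h dye loading at 37 C; kinetic reading at 1 sec intervals.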

[19] = biological target: D(2) dopamine receptor (Homo sapiens) (UniProt P14416); experiment: Dopamine D2 receptor (DRD2) small molecule agonists, cell-based qHTS assay (AID 1963594); further: nearly all actives have a fitted effect of over 35% in size
Procedure, shortened: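 HEK293 cells stably expressing DRD2 were cultured 24 h at 37 C, then given Ro20-1724 (0.1 mM final) and compounds for 10 min at room temperature. NKH477 (200nM) was then added for 30 min. cAMP was read by HTRF.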

[20] = p53 small molecule agonists, cell-based qHTS assay with human liver microsomes (AID 1963577);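 further: p53 response element beta-lactamase reporter cells with liver microsomes plus NADPH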
Procedure, shortened: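 In this qHTS, p53 response-element beta-lactamase cells receive test compound together with a microsome/NADPH activating system (0.5 mg/mL final each) and are incubated 16 h at 37 C before LiveBLAzer fluorescence detection.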

| Compound | Potency [1] | Potency [2] | Potency [3] | outcome [4] | outcome [5] | Potency [6] | Potency [7] | Potency [8] | Potency [9] | Potency [10] | Potency [11] | Potency [12] | Potency [13] | Potency [14] | Potency [15] | Potency [16] | Potency [17] | Potency [18] | Potency [19] | Potency [20] |
| --- | --- | --- | --- | --- | --- | --- | --- | --- | --- | --- | --- | --- | --- | --- | --- | --- | --- | --- | --- | --- |
| C[C@@H]1C[C@H]2[C@@H]3CCC4=CC(=O)C=C[C@]4(C)[C@@]3(F)[C@@H](O)C[C@]2(C)[C@H]1C(=O)CO | inactive | inactive | inactive | inactive | inactive | inactive | inactive | inactive | inactive | inactive | inactive | inactive | inactive | inactive | – | – | – | – | – | – |
| O=c1c(O)c(O)c1=O | inactive | inactive | inactive | inactive | inactive | inactive | inactive | inactive | inactive | inactive | – | inactive | inactive | inactive | inactive | inactive | inactive | inactive | inactive | – |
| Oc1cccc(O)c1O | inactive | inactive | inactive | inactive | inactive | inactive | inactive | inactive | inactive | inactive | inactive | inactive | inactive | inactive | – | – | – | – | inactive | – |
| C/C=C/C=C/CCCCCCCO | inactive | 68.6 µM (active) | inactive | inactive | inactive | inactive | inactive | inactive | inactive | – | – | – | inactive | – | inactive | – | inactive | inactive | inactive | – |
| CNC(=O)c1c(I)c(NC(=O)CCCCC(=O)Nc2c(I)c(C(=O)O)c(I)c(C(=O)NC)c2I)c(I)c(C(=O)O)c1I | inactive | inactive | inactive | inactive | inactive | – | – | – | inactive | inactive | inactive | inactive | inactive | inactive | – | inactive | inactive | inactive | inactive | inactive |
| c1cc(N(CC2CO2)CC2CO2)ccc1Cc1ccc(N(CC2CO2)CC2CO2)cc1 (stereo unspecified) | 43.3 µM (active) | 21.7 µM (active) | inactive | inactive | inactive | inactive | inactive | inactive | inactive | – | – | – | inactive | inactive | – | – | – | – | inactive | – |
| CCN(CC)CCNC(=O)c1cc(S(C)(=O)=O)ccc1OC | inactive | inactive | inactive | inactive | inactive | inactive | inactive | inactive | inactive | inactive | inactive | inactive | inactive | 15 µM (active) | – | – | – | – | inactive | – |
| CC(C)c1ccc2oc3nc(N)c(C(=O)O)cc3c(=O)c2c1 | inactive | 0.944 µM (active) | inactive | inactive | inactive | inactive | inactive | inactive | inactive | inactive | – | – | inactive | inactive | inactive | inactive | inactive | inactive | inactive | – |
